# Screens from PubChem.
# Sampled rows, rich in hits. Any-hit rate of the full collection: about 3.5%.
# TRAIL sens C8: sensitizes caspase-8 expressing cells to TRAIL; NB7+C8 cells + TRAIL, ATPlite viability luminescence; inhibition (viability loss, TRAIL sensitization), % at 10 µM; 1% of 360,000 active;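 active means compounds causing at least 50% loss of cell viability in the single-dose screen, relative to plate controls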
# Platelet DG rel: platelet dense granule release activity; 0.22% of 300,000 active; inhibition, %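 (compounds screened at 7.5 µM in platelet-rich plasma)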; human platelet-rich plasma, SFLLRN dense granule ATP release, luminescence; AID 1663;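 active means mean replicate score, as percent of positive control, at or above 50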
# PPC-1+TRAIL kill: compounds killing PPC-1 cancer cells with TRAIL present (potentiator screen, no TRAIL-free arm) | 0.41% of 220,000 active | PPC-1 cells + TRAIL, ATPLite viability luminescence | cell killing (% activity), % at 4 µM or 5 µM;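 active means cell killing above 50% in the first pass at 4 µM, then a duplicate retest at 5 µM averaging 50% or more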;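 further: plate controls were cells with TRAIL plus DMSO for no effect and medium-only wells lacking cells for full effect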
# TROY signal inh: blocks TROY-dependent signaling in reporter cells; Q293 LMP1-TROYcd NF-kB luciferase reporter, 4 h; inhibition, % at 10 µM; 0.98% of 360,000 active; AID 1347056;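 active means compounds whose plate-normalised and pattern-corrected inhibition of the luciferase reporter signal at the single screening dose is 50% or more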
# HSP90 refold inh: blocks HSP90-mediated luciferase refolding in reticulocyte lysate | Rabbit reticulocyte lysate, luciferase refolding luminescence, 3 h | 0.91% of 290,000 active | inhibition, % at 5.6 µM;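 active means inhibition above the screen-wide mean plus 3 SD, computed separately per campaign, cut at about 16% in these data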;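 further: 0% = DMSO wells and 100% = 60 µM geldanamycin wells; inhibitors lower the luminescence because luciferase stays unfolded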
# TWEAK Fn14 block: inhibitors of TWEAK-Fn14 interaction signaling. inhibition, % at 10 µM. 2% of 360,000 active. TWEAK-stimulated Fn14 reporter cells, luciferase luminescence, 8 h. AID 1159606; in the data active means inhibition above about 50%
# * marks the source's active call; other numbers are inactive results; x = no result shown.
SMILES,TRAIL sens C8,Platelet DG rel,PPC-1+TRAIL kill,TROY signal inh,HSP90 refold inh,TWEAK Fn14 block
O=C(Nc1cccc(S(=O)(=O)Nc2ccc(Cl)cc2)c1)c1cc2c(s1)CCCC2,23,-5,-5,41,3,84*
Cc1ccc(S(=O)(=O)N2CCN(c3ncnc4scc(-c5ccccc5)c34)CC2)cc1,31,x,x,2,x,-3
CC(NC(=O)C1CCCC1)c1ccccc1 (stereo not given),6,x,x,11,x,-4
CCOc1cccc(NC(=O)Cc2cccs2)c1,-6,-2,3,x,5,110*
Cc1ccc2nc(-c3ccc(NC(=O)CN(c4ccccc4C)S(C)(=O)=O)cc3)sc2c1,43*,-4,13,-10,-1,53*
COc1cccc(CN(C)C(=O)C2CCN(S(=O)(=O)c3cccs3)CC2)c1OC,-14,x,x,-20,x,-13
CCC1C/C(=C\c2cccnc2)C(=O)/C(=C/c2cccnc2)C1 (stereo not given),19,x,14,59*,9,105*
Cc1cccc(/C=C/c2nc3ccccc3c(=O)[nH]2)c1,55*,10,41,-3,-2,34
CCOC(=O)C(C)Oc1nc(Oc2ccccc2)nc(N(C)C)n1 (stereo not given),9,-1,15,x,2,50*
O=C(/C=C/c1cccnc1)/C=C/c1cccnc1,51*,x,29,72*,5,101*
CC(C)N(Cc1ccccc1)C(=O)COC(=O)c1cnc(Cl)c(Cl)c1,75*,x,x,5,x,-10
Cc1cc(C)c(NC(=O)COC(=O)C2CCCCC2)c(C)c1,-6,x,x,6,x,-10
Cn1c2c(c(=O)n(C)c1=O)C(C(F)(F)F)(C(F)(F)F)N=C(c1ccc(Cl)cc1)N2,51*,6,39,57*,1,62*
Cc1[nH]c(=O)[nH]c(=O)c1/C=N/NC(=O)CCNC(=O)OC(C)(C)C,2,77*,7,-17,-3,5
Cc1nc(C(F)(F)F)ccc1C(=O)N1CCC1(C)C(=O)NS(=O)(=O)c1cccc(F)c1 (stereo not given),-17,x,x,12,x,-9
Cc1nc2sc(-c3ccccc3)nn2c(=O)c1Br,28,1,0,-4,0,34
O=C(NCc1ccncc1)c1cccc(S(=O)(=O)N2CCc3ccccc32)c1,0,x,x,23,x,30
O=C(Nc1nc(-c2ccccc2)cs1)C1CCCN(S(=O)(=O)c2cccc([N+](=O)[O-])c2)C1 (stereo not given),13,0,6,2,-1,22
CCOC(=O)c1nnn2c1nc(Nc1cccc(C(F)(F)F)c1)c1ccccc12,59*,10,18,-10,1,-26
CCSc1nc(-c2ccc(OC)cc2)cc(-c2ccccc2)c1C#N,0,-4,6,-54,3,-12
COc1ccc(-c2nn(-c3ccccc3)cc2/C=N/n2cnnc2)cc1OC,-5,-8,6,-38,4,-4
C#CCNC(=O)C[C@@H]1C[C@@]2(C(=O)OCC)CCC=C2N(Cc2ccco2)C1=O,-15,x,x,2,x,26
CCOc1ccc(-c2c(C#N)c(N)nc3sc(C(=O)c4ccccc4)c(N)c23)cc1,-5,-6,6,89*,2,76*
COc1cc(/C=C/C(=O)c2ccc3c(c2)OCCO3)cc(OC)c1OC,19,0,x,23,5,67*
NC1=C(c2ccccc2)C(=O)NC1=O,-3,-9,x,-6,4,11
SMILES,TRAIL sens C8,Platelet DG rel,PPC-1+TRAIL kill,TROY signal inh,HSP90 refold inh,TWEAK Fn14 block
CCOC(=O)C1=C(c2ccccc2)NC(=O)NC1c1ccc(O)c(Cl)c1 (stereo not given),-12,2,x,8,0,73*
Cc1ccc(-n2nc(C)c3cc(C(=O)O)sc32)cc1,0,9,29,x,-1,86*
COc1ccc(OC)c(/C=C/C(=O)N2CCCc3ccccc32)c1,0,6,13,-21,3,-33
CCN(CC)S(=O)(=O)c1cc([N+](=O)[O-])ccc1NNC(=O)Nc1ccc(Cl)c(Cl)c1,19,-25,9,54*,-5,59*
Cn1nc([N+](=O)[O-])nc1S(C)(=O)=O,-2,-1,-3,18,0,54*
O=C(Nc1ccc([N+](=O)[O-])cc1)Nc1ccc(OC(F)F)c(Cl)c1,50,x,7,61*,-2,82*
